This passage reports outcome and AC50 results from PubChem BioAssay (EPA / NIEHS).

Assay [1] addresses Transcription factor E2F1 (Homo sapiens) (UniProt Q01094). The assay can be described thus: ATG_E2F_CIS: Attagene CIS-FACTORIAL HepG2 Assay for human E2F Transcription Factor 1 (AID 2282935). Particulars: HepG2 Attagene cis-reporter, E2F reporter RNA transcripts; actives raise or lower the signal. The procedure, abridged:
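Transient MRTU transfection of HepG2; 24 h compound exposure; RNA → oligo(dT) RT → PCR → FAM label → HpaI cut → CE fluorescence. Gain/loss of signal fit against DMSO.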

A short description of assay [2]: ATG_E_Box_CIS: Attagene CIS-FACTORIAL HepG2 Assay for human Enhancer Box (E-box) (AID 2282936). Particulars: HepG2 E-box cis-reporter transcription, actives raise or lower the signal. The gist of the method:
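Transiently transfected HepG2, endogenous TF-driven reporters, 24 h dosing. Readout: RT-PCR plus capillary electrophoresis of fluorescent reporter fragments. Gain or loss of signal fitted bidirectionally against DMSO baseline.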

Assay [3] in a line: ATG_M_61_CIS: Attagene CIS-FACTORIAL HepG2 Assay for M61 Transcription Factor (Internal Marker) (AID 2282937). Particulars: HepG2 Attagene CIS-FACTORIAL M61 internal marker reporter; actives raise or lower the signal. The gist of the method:
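Transfect HepG2 with MRTUs; dose 24 h; isolate RNA; reverse-transcribe with DNase I treatment; PCR-amplify, FAM-label and cut with HpaI for 2 h at 37 C; resolve by CE. Bidirectional fitting against DMSO.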

A short description of assay [4]: ATG_M_19_CIS: Attagene CIS-FACTORIAL HepG2 Assay for M19 Transcription Factor (Internal Marker) (AID 2282939). Particulars: HepG2 Attagene CIS-FACTORIAL M19 internal marker reporter; actives raise or lower the signal. The procedure, abridged: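 Following a 24 h exposure, RNA from transfected HepG2 cells was reverse-transcribed, PCR-amplified with reporter-specific primers, end-labelled with 6-FAM and HpaI-digested before capillary separation. Values represent gain or loss versus DMSO.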

Assay [5] can be described thus: ATG_ERE_CIS: Attagene CIS-FACTORIAL HepG2 Assay for Estrogen Response Element (ERE) (AID 2282940). Particulars: HepG2 ERE cis-reporter, Attagene RNA transcript; actives raise or lower the signal. The gist of the method:
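HepG2, transient cis-reporter units, 24 h exposure. RNA isolated, oligo(dT) RT, reporter-specific PCR, FAM extension, HpaI cut, CE detection. Gain/loss-of-signal vs DMSO.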

Assay [6] is described as follows: ATG_Ets_CIS: Attagene CIS-FACTORIAL HepG2 Assay for human Erythroblast Transformation Specific (ETS) (AID 2282941). The note with it: HepG2 ETS cis-reporter transcription, actives raise or lower the signal. The gist of the method: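 Endogenous transcription factor activity read as reporter mRNA via RT-PCR and capillary electrophoresis, with gain or loss fitted bidirectionally against DMSO. Human HepG2 liver cells, transiently transfected CIS reporter constructs, 24 h exposure.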

In assay [7] the target is Hepatocyte nuclear factor 3-beta (Homo sapiens) (UniProt Q9Y261). The assay can be described thus: ATG_FoxA2_CIS: Attagene CIS-FACTORIAL HepG2 Assay for human Forkhead box A2 (FOXA2) (AID 2282942). The note with it: HepG2 cis-reporter transcription factor activity, 24 h; actives raise or lower the signal. The procedure, abridged:
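24 h dosing of HepG2 bearing cis-reporter constructs; mRNA readout by RT-PCR/CE fluorescence; bidirectional fit, DMSO baseline.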

Assay [8] in a line: ATG_FoxO_CIS: Attagene CIS-FACTORIAL HepG2 Assay for human Forkhead box O (FoxO) (AID 2282943). The note with it: HepG2 Attagene cis-reporter, FoxO element, mRNA; actives raise or lower the signal. The procedure, abridged:
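Transfected HepG2 reporter cells exposed to test chemical for 24 h; reporter RNA measured by reverse transcription, PCR and fluorescent capillary electrophoresis; curves fitted for increases and decreases against DMSO.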

Assay [9] in a line: ATG_GATA_CIS: Attagene CIS-FACTORIAL HepG2 Assay for human GATA Binding Protein (AID 2282944). Particulars: HepG2 GATA cis-element reporter, Attagene multiplex mRNA; actives raise or lower the signal. The procedure, abridged: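 DMSO serves as negative control and baseline for bidirectional fitting of reporter mRNA changes. HepG2 cells bearing transiently transfected cis-promoter reporters were exposed 24 h; transcripts detected via RT-PCR and capillary electrophoresis.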

The nature of assay [10]: ATG_GLI_CIS: Attagene CIS-FACTORIAL HepG2 Assay for human Zinc Finger Protein GLI1 (AID 2282945). The note with it: HepG2, Attagene cis-factorial reporter mRNA, GLI element; actives raise or lower the signal. The procedure, abridged:
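Transiently transfected HepG2 cells report endogenous transcription factor activity via cis-element-driven reporter units. After 24 h compound exposure, reporter mRNA was measured by RT-PCR with capillary electrophoresis; bidirectional fitting against DMSO baseline.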

The nature of assay [11]: ATG_ISRE_CIS: Attagene CIS-FACTORIAL HepG2 Assay for human Interferon Regulatory Factor 1 (IRF1) binding to an Interferon-Stimulated Response Element (ISRE) (AID 2282948). The note with it: HepG2 ISRE cis-reporter (Attagene), mRNA transcription readout; actives raise or lower the signal. The procedure, abridged:
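Endogenous transcription factor activity read as reporter transcript abundance via RT-PCR and capillary electrophoresis. HepG2 cells transiently transfected, 24 h chemical exposure. Gain or loss fitted against DMSO baseline.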

Assay [12] can be described thus: ATG_M_32_CIS: Attagene CIS-FACTORIAL HepG2 Assay for M32 Transcription Factor (Internal Marker) (AID 2282949).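 Note: background control marker of the multiplexed CIS panel rather than a real target.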 The note with it: HepG2 Attagene cis-factorial M32 reporter, mRNA; actives raise or lower the signal. The procedure, abridged:
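Transient MRTU transfection of HepG2; 24 h compound treatment; TriZol RNA, oligo(dT) RT, reporter PCR, 6-FAM primer extension, HpaI cut, CE. Gain/loss of signal vs DMSO.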

The nature of assay [13]: ATG_M_06_CIS: Attagene CIS-FACTORIAL HepG2 Assay for M06 Transcription Factor (Internal Marker) (AID 2282950). The note with it: HepG2 Attagene CIS-FACTORIAL M06 internal marker reporter; actives raise or lower the signal. The procedure, abridged:
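Fluorescence-labelled RT-PCR products from cis-promoter reporter units, cut with HpaI and resolved by capillary electrophoresis, give the signal. Cells are human HepG2, dosed for 24 h. Serves as background control, fitted relative to DMSO.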

Assay [14] deals with Hypoxia-inducible factor 1-alpha (Homo sapiens) (UniProt Q16665). The assay can be described thus: ATG_HIF1a_CIS: Attagene CIS-FACTORIAL HepG2 Assay for human Hypoxia Inducible Factor 1 (HIF1A) (AID 2282951). Particulars: HepG2 Attagene cis-factorial HIF1a reporter transcription; actives raise or lower the signal. The gist of the method: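 After 24 h chemical exposure of reporter-transfected HepG2 cells, reporter cDNA was PCR-amplified, labelled by 6-FAM primer extension (2 min 95 C, 20 s 68 C, 10 min 72 C), HpaI-cut (2 h, 37 C) and analysed by CE.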
Hypoxia-inducible factor 1-alpha (Homo sapiens), sequence (Q16665 whole entry, looked up): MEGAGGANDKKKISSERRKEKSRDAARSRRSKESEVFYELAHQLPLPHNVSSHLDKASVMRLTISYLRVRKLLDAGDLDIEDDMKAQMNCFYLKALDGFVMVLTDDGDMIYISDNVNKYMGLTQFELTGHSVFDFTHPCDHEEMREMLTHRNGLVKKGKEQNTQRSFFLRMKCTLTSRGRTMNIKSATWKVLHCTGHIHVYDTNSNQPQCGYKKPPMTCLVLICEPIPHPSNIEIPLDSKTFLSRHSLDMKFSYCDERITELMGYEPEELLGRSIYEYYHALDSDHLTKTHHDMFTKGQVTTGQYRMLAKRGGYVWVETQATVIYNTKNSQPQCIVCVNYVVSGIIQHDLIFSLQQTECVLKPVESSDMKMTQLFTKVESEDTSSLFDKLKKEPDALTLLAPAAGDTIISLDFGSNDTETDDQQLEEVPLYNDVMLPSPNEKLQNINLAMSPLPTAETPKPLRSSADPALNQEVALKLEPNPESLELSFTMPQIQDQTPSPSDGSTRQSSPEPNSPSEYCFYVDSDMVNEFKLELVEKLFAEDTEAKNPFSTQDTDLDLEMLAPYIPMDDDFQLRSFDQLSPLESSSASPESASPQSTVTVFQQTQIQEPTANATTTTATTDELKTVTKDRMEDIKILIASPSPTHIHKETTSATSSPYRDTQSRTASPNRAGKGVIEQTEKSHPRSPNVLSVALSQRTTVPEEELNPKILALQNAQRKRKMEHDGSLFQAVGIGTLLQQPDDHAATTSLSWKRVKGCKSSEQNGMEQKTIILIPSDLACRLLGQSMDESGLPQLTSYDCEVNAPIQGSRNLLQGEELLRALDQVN

Assay [15] concerns the target Hepatocyte nuclear factor 6 (Homo sapiens) (UniProt Q9UBC0). The experiment in a line: ATG_HNF6_CIS: Attagene CIS-FACTORIAL HepG2 Assay for human Hepatocyte Nuclear Factor 6 (HNF6) (AID 2282952). The note with it: HepG2 Attagene cis-factorial HNF6 reporter transcription; actives raise or lower the signal. The gist of the method:
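Twenty-four-hour chemical treatment of reporter-transfected HepG2 cells precedes RNA isolation, DNase-treated reverse transcription and PCR of reporter sequences. Labelled fragments are sized by capillary electrophoresis and fitted bidirectionally versus DMSO.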

In assay [16] the target is Heat shock factor protein 1 (Homo sapiens) (UniProt Q00613). The assay can be described thus: ATG_HSE_CIS: Attagene CIS-FACTORIAL HepG2 Assay for human Heat Shock Transcription Factor 1 (HSE) (AID 2282953). The note with it: HepG2 HSE cis-reporter, Attagene RNA transcription; actives raise or lower the signal. The gist of the method:
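After a 24 h incubation with test chemical, transfected HepG2 cells were harvested for RNA; reporter transcripts were measured by RT-PCR and capillary electrophoresis. Values reflect gain or loss of signal relative to DMSO.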

Assay [17] can be described thus: ATG_MRE_CIS: Attagene CIS-FACTORIAL HepG2 Assay for human Metal Responsive Element (MRE) (AID 2282954). The note with it: HepG2 MRE cis-reporter transcription, Attagene multiplex; actives raise or lower the signal. The gist of the method:
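RT-PCR/capillary electrophoresis readout of reporter mRNA, 24 h post-dosing, in HepG2 cells transfected with multiplexed cis-regulated reporter constructs. Gain or loss of signal fitted bidirectionally against DMSO baseline.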

Assay [18] can be described thus: ATG_EGR_CIS: Attagene CIS-FACTORIAL HepG2 Assay for human Early Growth Response 1 (EGR1) (AID 2282938). Particulars: HepG2 Attagene CIS-FACTORIAL EGR reporter mRNA; actives raise or lower the signal. The gist of the method:
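After a 24 h treatment of transiently transfected HepG2 cells, total RNA was reverse-transcribed and reporter sequences PCR-amplified, labelled and run on capillary electrophoresis. Reporters sit under cis-regulatory promoters sensing endogenous factors.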

The nature of assay [19]: ATG_GRE_CIS: Attagene CIS-FACTORIAL HepG2 Assay for human Glucocorticoid Response Elements (GRE) (AID 2282947). The note with it: HepG2 GRE cis-reporter, Attagene multiplex mRNA; actives raise or lower the signal. The gist of the method: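 Read-out: fluorescent reporter-transcript fragments separated by capillary electrophoresis after RT-PCR. Transiently transfected HepG2 cells carrying cis-element-driven reporter units were dosed for 24 h; gain or loss of signal fitted against DMSO control.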

Assay [20] addresses Bile acid receptor (Homo sapiens) (UniProt Q96RI1). The assay can be described thus: ATG_IR1_CIS: Attagene CIS-FACTORIAL HepG2 Assay for human Nuclear Receptor Subfamily 1 Group H Member 4 (NR1H4), IR1 submotif (AID 2282946). Particulars: IR1 reporter transcription, actives raise or lower the signal. The gist of the method: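 Fluorescence of capillary-separated, HpaI-digested RT-PCR reporter products gave IR1-element mRNA induction in HepG2 cells 24 h after dosing. Endogenous transcription factors drove the cis-regulated reporters; activity was fitted bidirectionally against DMSO.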

Molecules are shown by their SMILES. Calls of active or inactive are those of the source. Rule for the calls: active = hit-call score of the fitted dose curve at least 0.9, where 1 is the maximum; inactive = score below 0.9.

Hepatocyte nuclear factor 6 (Homo sapiens), sequence (Q9UBC0 whole entry, looked up, the tested form may be a part): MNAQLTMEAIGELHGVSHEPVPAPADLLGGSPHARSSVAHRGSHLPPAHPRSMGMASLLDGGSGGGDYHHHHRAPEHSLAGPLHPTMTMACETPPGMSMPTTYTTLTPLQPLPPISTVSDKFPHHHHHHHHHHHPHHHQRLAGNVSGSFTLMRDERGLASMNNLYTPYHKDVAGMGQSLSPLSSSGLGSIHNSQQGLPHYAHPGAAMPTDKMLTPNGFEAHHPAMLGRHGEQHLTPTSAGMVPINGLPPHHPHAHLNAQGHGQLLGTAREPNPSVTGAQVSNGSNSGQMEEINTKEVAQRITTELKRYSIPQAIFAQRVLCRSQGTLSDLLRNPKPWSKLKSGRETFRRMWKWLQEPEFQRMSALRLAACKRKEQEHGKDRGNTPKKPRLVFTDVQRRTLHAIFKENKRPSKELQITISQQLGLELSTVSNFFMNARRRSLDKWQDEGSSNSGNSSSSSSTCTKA
Hepatocyte nuclear factor 3-beta (Homo sapiens), sequence (Q9Y261 whole entry, looked up): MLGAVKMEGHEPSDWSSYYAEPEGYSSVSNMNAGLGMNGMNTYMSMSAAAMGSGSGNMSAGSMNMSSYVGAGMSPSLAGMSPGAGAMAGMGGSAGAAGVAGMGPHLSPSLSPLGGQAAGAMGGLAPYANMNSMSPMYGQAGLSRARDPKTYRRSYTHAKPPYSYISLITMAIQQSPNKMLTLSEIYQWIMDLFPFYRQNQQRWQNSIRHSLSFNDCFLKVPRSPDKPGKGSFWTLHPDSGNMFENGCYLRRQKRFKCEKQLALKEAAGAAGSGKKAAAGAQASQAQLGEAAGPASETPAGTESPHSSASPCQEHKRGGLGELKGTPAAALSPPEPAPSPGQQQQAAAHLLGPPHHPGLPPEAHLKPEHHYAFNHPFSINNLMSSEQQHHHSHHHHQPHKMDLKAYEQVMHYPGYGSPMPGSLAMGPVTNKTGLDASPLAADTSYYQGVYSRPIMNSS
Transcription factor E2F1 (Homo sapiens), sequence (Q01094 whole entry, looked up): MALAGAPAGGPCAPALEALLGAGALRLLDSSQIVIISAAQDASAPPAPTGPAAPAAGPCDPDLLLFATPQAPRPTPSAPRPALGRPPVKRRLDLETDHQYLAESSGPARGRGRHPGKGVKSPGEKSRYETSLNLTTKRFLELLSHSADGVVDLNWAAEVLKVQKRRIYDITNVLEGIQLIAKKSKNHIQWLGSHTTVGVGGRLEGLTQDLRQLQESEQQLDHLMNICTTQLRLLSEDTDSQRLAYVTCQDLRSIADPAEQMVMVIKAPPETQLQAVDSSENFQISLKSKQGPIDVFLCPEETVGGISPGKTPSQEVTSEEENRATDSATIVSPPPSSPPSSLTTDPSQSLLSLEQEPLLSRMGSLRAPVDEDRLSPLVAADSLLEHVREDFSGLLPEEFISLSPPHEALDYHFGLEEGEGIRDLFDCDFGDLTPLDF
Heat shock factor protein 1 (Homo sapiens), sequence (Q00613 whole entry, looked up): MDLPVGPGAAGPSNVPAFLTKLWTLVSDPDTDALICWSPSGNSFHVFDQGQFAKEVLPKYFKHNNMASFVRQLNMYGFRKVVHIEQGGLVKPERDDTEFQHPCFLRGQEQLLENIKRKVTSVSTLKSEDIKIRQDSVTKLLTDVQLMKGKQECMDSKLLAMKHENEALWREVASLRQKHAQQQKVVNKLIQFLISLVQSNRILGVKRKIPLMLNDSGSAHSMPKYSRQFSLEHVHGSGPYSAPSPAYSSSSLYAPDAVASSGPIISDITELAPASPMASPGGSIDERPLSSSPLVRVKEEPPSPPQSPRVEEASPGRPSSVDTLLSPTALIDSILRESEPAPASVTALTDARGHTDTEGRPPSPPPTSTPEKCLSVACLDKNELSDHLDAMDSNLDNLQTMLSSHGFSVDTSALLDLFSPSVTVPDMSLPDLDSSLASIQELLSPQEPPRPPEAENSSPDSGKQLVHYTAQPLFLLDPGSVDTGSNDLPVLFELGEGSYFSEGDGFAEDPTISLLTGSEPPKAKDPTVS
Bile acid receptor (Homo sapiens), sequence (Q96RI1 whole entry, looked up): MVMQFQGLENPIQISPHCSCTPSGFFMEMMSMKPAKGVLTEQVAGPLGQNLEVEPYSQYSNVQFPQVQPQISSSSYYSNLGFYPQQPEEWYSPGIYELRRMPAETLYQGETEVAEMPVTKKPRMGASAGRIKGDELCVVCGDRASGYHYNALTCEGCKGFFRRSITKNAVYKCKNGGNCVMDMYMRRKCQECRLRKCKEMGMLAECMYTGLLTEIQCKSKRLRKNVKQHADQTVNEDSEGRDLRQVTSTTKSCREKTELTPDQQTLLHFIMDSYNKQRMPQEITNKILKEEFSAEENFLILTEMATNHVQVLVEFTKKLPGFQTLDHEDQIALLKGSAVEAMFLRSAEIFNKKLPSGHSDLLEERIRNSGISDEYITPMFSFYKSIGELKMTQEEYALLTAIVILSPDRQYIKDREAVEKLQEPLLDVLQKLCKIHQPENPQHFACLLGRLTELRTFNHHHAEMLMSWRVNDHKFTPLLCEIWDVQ

As to `CC=C(C)C(C)=O`, the call in [1], in assay [2], in [3], in assay [4], in [5] and in assay [6] was inactive. Moreover, the molecule was classed as inactive in assay [7], in [8], in assay [9], in assay [10], in assay [11] and in [12]. The call in [13], in [14], in assay [15], in assay [16] and in [17] was inactive.
On to `Nc1cccc(N)n1`, for which the outcome in [1], in assay [2], in assay [3], in assay [18], in [5] and in assay [6] was inactive. Moreover, the result in assay [7], in [9], in [10], in [19], in assay [11] and in [12] was inactive. Besides, the call in assay [13], in assay [14], in [15], in [16] and in [17] was inactive.
For the molecule `CC(Cl)COP(=O)(OCC(C)Cl)OCC(C)Cl` (stereo not drawn), the call in assay [1], in [2], in assay [3], in assay [18], in assay [5] and in assay [6] was inactive. Besides, the molecule was classed as inactive in [7], in assay [8], in assay [9], in assay [10], in assay [11] and in assay [12]. The result in [13], in assay [14], in assay [15], in assay [16] and in [17] was inactive.
With `CCC(C)C(=O)OC` (stereo not drawn), the molecule was classed as inactive in [1], in assay [2], in assay [3], in assay [4], in [5] and in [6]. Also, the result in assay [7], in assay [8], in [9], in assay [10], in [20] and in [11] was inactive. Further, the molecule was called inactive in [12], in assay [13], in assay [14], in [15], in assay [16] and in assay [17].
Take `CCOC(=O)[C@H](O)[C@@H](O)C(=O)OCC`: the result in assay [1], in assay [2], in assay [3], in assay [4], in assay [5] and in [6] was inactive. The call in assay [7], in [8], in assay [9], in [10], in [20] and in assay [19] was inactive. For the same molecule, the molecule was called inactive in assay [11], in [12], in assay [13], in assay [14], in assay [15] and in assay [16]. The call in assay [17] was inactive.
Usually AC50 stands for the midpoint of the concentration-response curve, whichever way the signal moves. As for `C=CC(=O)OCCCCCCCC(C)C`, the outcome in [1], in [3], in [4], in assay [6], in assay [7] and in assay [8] was inactive. The outcome in assay [9], in assay [10], in [11], in assay [12], in assay [13] and in [15] was inactive. The outcome in assay [16] and in [17] was inactive. The AC50 in [2] was 157 µM (active); in [5] it was 100 µM (active); in assay [20] it was 91.4 µM (active); in [14] it was 71.8 µM (active).
Turning to `CCOC(=O)/C=C\C(=O)OCC`, the result in assay [1], in assay [2], in assay [3], in [18], in assay [5] and in assay [6] was inactive. Further, the outcome in assay [7], in assay [9], in assay [10], in assay [19], in assay [11] and in [12] was inactive. Further, the call in assay [13], in [15] and in [17] was inactive.
Turning to `CCCCCCO`, the outcome in assay [1], in assay [2], in assay [3], in [4], in [5] and in [6] was inactive. Besides, the call in assay [7], in assay [8], in assay [9], in assay [10], in assay [19] and in assay [11] was inactive. Also, the outcome in assay [12], in [13], in assay [14], in assay [15] and in [17] was inactive.
